Assay results as given in PubChem BioAssay (NCATS).
Results filed as inconclusive are left out. More than one record can exist for a structure, and the calls need not agree. Activity calls are given as the source filed them. Unless noted, the call rests on the fitted dose curve; in most records, active means well fitted curve in the direction sought with a large enough effect; inconclusive means small, poorly fitted or top-dose-only effect, or another doubt; inactive means no such curve, though single readings can be large; an effect the other way counts as inactive or inconclusive.

What was measured:
[1] = qHTS for Inhibitors of Plasmodium falciparum (DD2) proliferation (AID 504314); further: potency means the concentration at half of the fitted maximal effect;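 on activity, negative = inhibition: parasite DNA measured by SYBR Green fluorescence after red cell lysis; plate controls were DMSO vehicle for no effect and artemisinin wells for full effect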
In short: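 P. falciparum Dd2 is grown in erythrocytes with test compound for 72 h at 37C under 5% CO2. Growth is scored by SYBR Green I fluorescence after detergent lysis, relative to artemisinin (0.29 uM) and DMSO controls.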

[2] = qHTS for Inhibitors of Plasmodium falciparum (GB4) proliferation (AID 504315); further: nearly all actives have a fitted effect of over 50% in size; further: potency means the concentration at half of the fitted maximal effect
In short: (§1)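 Parasite growth measured as SYBR Green DNA fluorescence (ex 485, em 535 nm) after overnight lysis following 72 h culture at 37 °C, 0.3% parasitemia, 2.5% hematocrit. Values normalized against DMSO and 0.29 uM artemisinin controls, with plate-stack correction.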

[3] = qHTS for Inhibitors of Plasmodium falciparum (7G8) proliferation (AID 504316); further: nearly all actives have a fitted effect of over 65% in size; further: potency means the concentration at half of the fitted maximal effect
In short: as §1

[4] = qHTS for Inhibitors of Plasmodium falciparum (HB3) proliferation (AID 504318); further: nearly all actives have a fitted effect of over 60% in size; further: potency means the concentration at half of the fitted maximal effect
In short: as §1

[5] = qHTS for Inhibitors of Plasmodium falciparum (CP250) proliferation (AID 504320); further: potency means the concentration at half of the fitted maximal effect
In short: as §1

[6] = target: Atrial natriuretic peptide receptor 1 (Homo sapiens) (UniProt P16066); experiment: Natriuretic polypeptide receptor (hNpr1) antagonism - Pilot CMLD screen (AID 1347052; calls by dose curve;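 further: HEK293 cells with hNpr1 stimulated by hNppA peptide at 0.1 nM; cGMP level read as GloSensor luciferase luminescence after agonist stimulation; series mostly up to about 9.2 µM; on the % scale 0 is the no-effect control and ±100 the full control effect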)
Sequence of Atrial natriuretic peptide receptor 1 (Homo sapiens) (P16066 whole entry, looked up): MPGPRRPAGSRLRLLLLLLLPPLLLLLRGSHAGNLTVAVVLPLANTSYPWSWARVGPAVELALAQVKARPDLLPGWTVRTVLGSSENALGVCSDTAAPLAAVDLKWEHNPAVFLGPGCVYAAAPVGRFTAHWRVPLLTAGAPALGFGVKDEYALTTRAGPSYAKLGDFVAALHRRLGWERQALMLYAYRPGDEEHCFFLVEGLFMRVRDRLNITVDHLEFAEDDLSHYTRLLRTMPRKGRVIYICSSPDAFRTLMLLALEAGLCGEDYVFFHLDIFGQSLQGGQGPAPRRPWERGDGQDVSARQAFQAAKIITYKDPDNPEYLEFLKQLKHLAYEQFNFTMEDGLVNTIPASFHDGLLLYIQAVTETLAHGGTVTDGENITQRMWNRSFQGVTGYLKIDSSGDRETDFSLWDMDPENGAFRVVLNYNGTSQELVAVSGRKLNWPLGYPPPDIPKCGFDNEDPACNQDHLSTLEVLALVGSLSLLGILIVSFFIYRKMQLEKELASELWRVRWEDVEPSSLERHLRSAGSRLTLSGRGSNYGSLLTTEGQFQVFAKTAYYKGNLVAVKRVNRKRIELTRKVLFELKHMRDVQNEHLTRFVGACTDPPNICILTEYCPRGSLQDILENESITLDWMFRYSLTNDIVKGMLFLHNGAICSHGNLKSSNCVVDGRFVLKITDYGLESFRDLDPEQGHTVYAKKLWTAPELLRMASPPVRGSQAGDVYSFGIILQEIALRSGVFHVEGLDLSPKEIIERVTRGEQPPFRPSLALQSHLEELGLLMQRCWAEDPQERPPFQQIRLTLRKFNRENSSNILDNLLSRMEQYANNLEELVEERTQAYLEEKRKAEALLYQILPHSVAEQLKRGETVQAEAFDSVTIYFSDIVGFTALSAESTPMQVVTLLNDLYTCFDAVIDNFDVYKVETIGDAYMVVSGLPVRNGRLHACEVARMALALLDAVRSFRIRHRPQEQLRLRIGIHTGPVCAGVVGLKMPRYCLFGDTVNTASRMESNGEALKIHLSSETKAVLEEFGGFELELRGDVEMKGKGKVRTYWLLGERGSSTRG

COC(=O)N[C@@H](c1ccco1)[C@]1(C(=O)OC)CCCC1=O
inactive: Potency [1] | Potency [2] | Potency [3] | Potency [4] | Potency [5] | Potency [6]

C#CCCCON=C1C[C@@H](O)[C@H](O)[C@H]2[C@@H]3C(=O)N(C[C@@H]4CCCO4)C(=O)[C@@H]3CC[C@H]12
inactive: Potency [1] | Potency [2] | Potency [3] | Potency [4] | Potency [5] | Potency [6]

CC(C)CON=C1C[C@@H](O)[C@@H](O)[C@@H]2[C@H]3C(=O)N(c4ccc(F)cc4F)C(=O)[C@@H]3CC[C@H]12
inactive: Potency [1] | Potency [2] | Potency [3] | Potency [4] | Potency [5] | Potency [6]

CCN1C(=O)[C@@H]2[C@H]3[C@H](O)[C@H](O)CC(=NOC[C@@H](O)COCc4ccco4)[C@@H]3CC[C@H]2C1=O
inactive: Potency [1] | Potency [2] | Potency [3] | Potency [4] | Potency [5] | Potency [6]

COC(=O)[C@@H]1C[C@@]23C(=NN=C(SC)C2Nc2ccccc23)N1C(C)=O (stereo not given in full)
inactive: Potency [1] | Potency [2] | Potency [3] | Potency [4] | Potency [5] | Potency [6]

C=CC[C@@]1(C(=O)OC)C=C[C@@H](C)[C@H](c2ccccc2Br)N1C(=O)C(F)(F)F
inactive: Potency [1] | Potency [2] | Potency [3] | Potency [4] | Potency [5] | Potency [6]

C=CCOC(=O)NC(c1ccc(F)c(F)c1)C(C(=O)COC)C(=O)OC (stereo not given)
inactive: Potency [1] | Potency [2] | Potency [3] | Potency [4] | Potency [5] | Potency [6]

COc1ccc([C@]23Cc4cc(C#N)ccc4[C@H](O2)c2c(c4ccc(OC)cc4oc2=O)O3)cc1
1.69 µM (active) and inactive: Potency [3]
inactive: Potency [1] | Potency [2] | Potency [4] | Potency [5] | Potency [6]

C=CCOC(=O)C(C(C)=O)[C@@H](NC(=O)OC)c1ccc(F)cc1 (stereo not given in full)
inactive: Potency [1] | Potency [2] | Potency [3] | Potency [4] | Potency [5] | Potency [6]

CCOC(=O)CCN1C(=O)[C@@H]2[C@H]3[C@H](O)[C@H](O)CC(=NNC(=O)OCc4ccccc4)[C@H]3CC[C@H]2C1=O
inactive: Potency [1] | Potency [2] | Potency [3] | Potency [4] | Potency [5] | Potency [6]

COC(=O)N[C@@H](C=Cc1ccco1)[C@]1(C(=O)OC)CCCC1=O
inactive: Potency [1] | Potency [2] | Potency [3] | Potency [4] | Potency [5] | Potency [6]

C=C[C@H](C)[C@](C)(O)c1ccccc1
inactive: Potency [1] | Potency [2] | Potency [3] | Potency [4] | Potency [5] | Potency [6]

O=C1c2ccccc2C(=O)N1CCCC[C@]12Cc3c(ccc4ccccc34)[C@H](O1)c1c(cc(-c3ccccc3)oc1=O)O2
inactive: Potency [6]
active: Potency [1] 753 nM | Potency [2] 536 nM | Potency [3] 379 nM | Potency [4] 536 nM | Potency [5] 1510 nM

COC(=O)C1=C[C@@H]([C@@H](C)[C@H](OC)c2ccccc2Br)[C@@H]2OCC[C@H]12
inactive: Potency [1] | Potency [2] | Potency [3] | Potency [4] | Potency [5] | Potency [6]

C#CCCOC(=O)N1C2=NC(C(=O)OC)=C(C(=O)OC)[C@@H]3Nc4ccccc4[C@]23C[C@H]1C(=O)OC
inactive: Potency [1] | Potency [2] | Potency [3] | Potency [4] | Potency [5] | Potency [6]

COc1cccc([C@@H]2Oc3ccc(Br)cc3C[C@@H]2OC(=O)N[S+](=O)([O-])c2ccc(C)cc2)c1
inactive: Potency [1] | Potency [2] | Potency [3] | Potency [4] | Potency [5] | Potency [6]

Cc1ccc(C#C[C@@H]2C=C[C@H](Oc3ccc4c(c3)OCO4)[C@@H](CO)O2)c(C)c1
inactive: Potency [1] | Potency [2] | Potency [3] | Potency [4] | Potency [5] | Potency [6]

COC(=O)C1=C(C)N(Cc2ccccc2)C(=O)NC1c1cccc(F)c1 (stereo not given)
inactive: Potency [1] | Potency [2] | Potency [3] | Potency [4] | Potency [5] | Potency [6]

CCOC(=O)OC[C@H]1O[C@H](c2cc(C)cc(C)c2)C=C[C@H]1OC(=O)OCC
inactive: Potency [1] | Potency [2] | Potency [3] | Potency [4] | Potency [5] | Potency [6]

CC(=O)OC[C@H]1O[C@@H](ON=C(C)CCN2CCCCc3nc(C)c(C)cc32)[C@H](OC(C)=O)[C@@H](OC(C)=O)[C@H]1OC(C)=O
inactive: Potency [1] | Potency [2] | Potency [3] | Potency [4] | Potency [5] | Potency [6]

COCCN1C(=O)NC(c2cccc(C(F)(F)F)c2)C(C(C)=O)=C1C (stereo not given)
inactive: Potency [1] | Potency [2] | Potency [3] | Potency [4] | Potency [5] | Potency [6]

COc1ccc(O[C@H]2C=C[C@@H](c3ccccc3)O[C@H]2COC(=O)CCC(C)=NO[C@@H](C)c2cc(-c3c(C)cc(C)cc3C)no2)cc1
inactive: Potency [1] | Potency [2] | Potency [3] | Potency [4] | Potency [5] | Potency [6]

CCN1C(=NCCc2c[nH]c3ccccc23)NC(c2ccccc2)C(C(=O)OC)=C1C (stereo not given)
inactive: Potency [1] | Potency [2] | Potency [3] | Potency [4] | Potency [5] | Potency [6]

COC(=O)N[C@@H](c1ccccc1)[C@]1(C(C)=O)CCCC1=O
inactive: Potency [1] | Potency [2] | Potency [3] | Potency [4] | Potency [5] | Potency [6]

C=CCOC(=O)N[C@H](c1ccccc1)[C@H](C)C=CCC(=O)OC
inactive: Potency [1] | Potency [2] | Potency [3] | Potency [4] | Potency [5] | Potency [6]

O=C1C[C@@H](c2ccccc2)[C@H](c2ccc(Br)cc2)O1
inactive: Potency [1] | Potency [2] | Potency [3] | Potency [4] | Potency [5] | Potency [6]

C=COC[C@@H]1CN2[C@H](c3ccc(Br)cc3)[C@H](C)CC[C@H]2C(=O)O1
inactive: Potency [1] | Potency [2] | Potency [3] | Potency [4] | Potency [5] | Potency [6]

CC(=O)C1=C(C)N(Cc2ccccc2)C(=O)NC1c1cccc(F)c1 (stereo not given)
inactive: Potency [1] | Potency [2] | Potency [3] | Potency [4] | Potency [5] | Potency [6]

C[C@@H](ON=C1[C@H]2CCn3c(=O)n(-c4ccccc4)c(=O)n3[C@@H]2[C@H](O)[C@@H]2O[C@H]12)c1cn([C@@H]2COC[C@@H]2O)nn1
inactive: Potency [1] | Potency [2] | Potency [3] | Potency [4] | Potency [5] | Potency [6]

CSc1nnc2c(n1)C[C@H](c1ccccc1)[C@@H](C)[C@@H](C(=O)N1CCCC1)C2
inactive: Potency [1] | Potency [2] | Potency [3] | Potency [4] | Potency [5] | Potency [6]

O=C(NC(CC1=CCCCC1)c1ccccc1)C(F)(F)F (stereo not given)
inactive: Potency [1] | Potency [2] | Potency [3] | Potency [4] | Potency [5] | Potency [6]

Cc1cc2c(c(=O)o1)[C@H]1O[C@](c3ccsc3)(Cc3ccccc31)O2
inactive: Potency [1] | Potency [2] | Potency [3] | Potency [4] | Potency [5] | Potency [6]

COC(=O)CC=C[C@@H](C)[C@H](NC(=O)OC)c1ccccc1Br
inactive: Potency [1] | Potency [2] | Potency [3] | Potency [4] | Potency [5] | Potency [6]

Cc1noc(C)c1S(=O)(=O)N1CCc2nc(COc3ccccc3)c3c(c2C1)CO[C@@H](C)C3
inactive: Potency [1] | Potency [2] | Potency [3] | Potency [4] | Potency [5] | Potency [6]

COCCN1C(=O)N[C@@H](CCc2ccccc2)[C@H](C(=O)OC)[C@H]1C
inactive: Potency [1] | Potency [2] | Potency [3] | Potency [4] | Potency [5] | Potency [6]

CC[C@H](C)[C@@H](NC(=O)O[C@@H]1C(=O)c2cc(OC)ccc2O[C@H]1c1ccc(OC)c(Br)c1)C(=O)OC
inactive: Potency [1] | Potency [2] | Potency [3] | Potency [4] | Potency [5] | Potency [6]

c1ccc(CCc2nc(-c3ccccc3)oc2Nc2ccc3ccccc3c2)cc1
inactive: Potency [1] | Potency [2] | Potency [3] | Potency [4] | Potency [5] | Potency [6]

COc1ccc(OC[C@@H]2CC3[C@@H](CC[C@@H](C)[C@H]3c3ccc(Br)cc3)C(=O)O2)cc1 (stereo not given in full)
inactive: Potency [1] | Potency [2] | Potency [3] | Potency [4] | Potency [5] | Potency [6]

CC(=O)OC[C@H]1O[C@H](CC=NO[C@@H](C)c2cn([C@H](CO)Cc3ccccc3)nn2)C=C[C@@H]1OC(C)=O
inactive: Potency [1] | Potency [2] | Potency [3] | Potency [4] | Potency [5] | Potency [6]

COC(=O)c1ccc(CN2C(=O)C3(CC(C)=C[C@@H](C)O3)c3c(Br)cccc32)cc1 (stereo not given in full)
inactive: Potency [1] | Potency [2] | Potency [3] | Potency [4] | Potency [5] | Potency [6]

COC(=O)C1=C(C)N(CC2CC2)C(=NCCc2cccnc2)NC1c1ccccc1 (stereo not given)
inactive: Potency [1] | Potency [2] | Potency [3] | Potency [4] | Potency [5] | Potency [6]

O=C1[C@H]2[C@@H]3[C@@H](O)[C@H](O)CC(=NOCc4ccccc4)[C@H]3CC[C@H]2C(=O)N1C[C@@H]1CCCO1
inactive: Potency [1] | Potency [2] | Potency [3] | Potency [4] | Potency [5] | Potency [6]

COCC=CC1=CC2=CC(=O)C(C)(OC(=O)c3cnc4ccccc4n3)C(=O)C2=CN1CCCCO (stereo not given)
inactive: Potency [1] | Potency [2] | Potency [3] | Potency [4] | Potency [5] | Potency [6]

COC(=O)[C@H](COC(C)(C)C)NC(=O)O[C@@H]1C(=O)c2ccc(OC)cc2O[C@H]1c1ccc2c(c1)OCO2
inactive: Potency [1] | Potency [2] | Potency [3] | Potency [4] | Potency [5] | Potency [6]

O=C1CCCC(C(C(=O)OCc2ccccc2)C(=O)OCc2ccccc2)C1 (stereo not given)
inactive: Potency [1] | Potency [2] | Potency [3] | Potency [4] | Potency [5] | Potency [6]

COCCN1C(=O)N(C)C(c2ccccc2)C(C(C)=O)=C1C (stereo not given)
inactive: Potency [1] | Potency [2] | Potency [3] | Potency [4] | Potency [5] | Potency [6]

C=CCOC(=O)N[C@H](C(C(=O)OC)=C(C)NCc1ccccc1)c1cccc(OC)c1
inactive: Potency [1] | Potency [2] | Potency [3] | Potency [4] | Potency [5] | Potency [6]

CC(C)CON=C1C[C@@H](O)[C@@H](O)[C@@H]2[C@H]3C(=O)N(C4CCCCC4)C(=O)[C@@H]3CC[C@@H]12
inactive: Potency [1] | Potency [2] | Potency [3] | Potency [4] | Potency [5] | Potency [6]

CC1(OC(=O)C2CCCC2)C(=O)C=C2C=C(c3ccsc3)N(C3CC3)C=C2C1=O (stereo not given)
inactive: activity, negative = inhibition [1] -0.441% [at 1.12 µM] | Potency [2] | Potency [3] | Potency [4] | Potency [5] | Potency [6]

COC(=O)CCC(=O)OC1(C)C(=O)C=C2C=C3CCCN3C=C2C1=O (stereo not given)
inactive: Potency [1] | Potency [2] | Potency [3] | Potency [4] | Potency [5] | Potency [6]
